Test results as given in PubChem BioAssay AID624491 (Broad Institute, 2012).
Among all 1,800 compounds or so, about 1,400 (78%) were called active. Not shown: some 2% with an inconclusive outcome. So high a share suggests a set chosen from earlier hits. Not all results are given here. Measured potencies and affinities stand elsewhere. A number with no mark means an inactive call.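 How the source made its calls: active means fitted curve crossing a set activation limit at or below the highest valid dose tested; inconclusive means flat fit at 30 to 70% activation, or poor fit; inactive means the rest, including signal decreases.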

assay: blockers of NLG process in reporter cells – D54 ERlucT cells, luminescence, cherry-picks, dose response (AID 624491); settings: D54 ERlucT glycosylation luciferase reporter, 24 h, 100% = twice neutral-control luminescence; series mostly up to 19.5 µM; activation (NLG inhibition): at the top concentration;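 further: signal gain reflects blocked N-linked glycosylation of a luciferase reporter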

SMILES | activation (NLG inhibition)
COc1cc(-c2cc(-c3ccc(O)cc3)nc(N)c2C#N)ccc1O | 32.1%
COc1ccccc1-c1cc(NC=O)c2ncc(-c3cccc(C(C)=O)c3)n2c1 | -5.59%
COC(=O)c1cccc(NS(=O)(=O)c2ccc(OC)cc2)c1C | 34.1%
O=C(CC1Sc2ccccc2NC1=O)NNc1cccc(Cl)c1Cl (configuration not stated) | 12%
Cc1c(O)cc2c(c1O)C(=O)CC(c1ccccc1)O2 (configuration not stated) | 17.8%
CCc1nc(SCC(=O)c2ccc3c(c2)OCCO3)c2ccccc2n1 | 10.9%
Cc1ccc(C(C)C)c(OCc2nnc(SCC(=O)Nc3ncc(C)s3)n2C)c1 | 45%
COc1ccc(/C=C2\N=C(c3ccccc3Cl)NC2=O)cc1 | 20.3%
CCc1ccc(OCC(=O)Nc2ccncc2)c(Br)c1 | 7.78%
O=C(/C=C/c1cccnc1)c1ccc([N+](=O)[O-])cc1 | -16%
NC1=NC(c2ccc(Cl)cc2)C(C(=O)c2ccccc2)N1 (configuration not stated) | 51.4%
COc1ccc(S(=O)(=O)Nc2cccc3ccc(O)cc23)cc1 | 29.7%
O=C(CCN1C(=O)/C(=C\c2ccccc2)SC1=S)N1CCCCC1 | -1.63%
Cc1ccc(CNC(=O)Cc2ccc(-n3c(=O)[nH]c4ccsc4c3=O)cc2)cc1 | 35.2%
CCOc1ccc(-n2c(C)cc(C(=O)CCl)c2C)cc1 | 25.7%
COC(=O)c1c(NC(=O)CN2C(=O)NC3(CCC(C)CC3)C2=O)sc2c1CCC2 (configuration not stated) | 17%
COC(=O)CNC(c1ccccc1Cl)c1cc(Br)ccc1NC(=O)CCN1CCOCC1 (configuration not stated) | -5.06%
COc1ccc(CC(=O)Nc2ccc(-c3ccc4nnc(C)n4n3)cc2)cc1OC | 4.46% [at 5 µM]
N#CCC(CNc1ncc(C(F)(F)F)cc1Cl)OC(=O)c1ccc(Cl)cc1Cl (configuration not stated) | 18.6%
Cc1cccn2c(=O)c3cc(C(=O)N4CCCCC4)sc3nc12 | -15% [at 5 µM]
COc1ccc(-c2oc3cc(O)c(OC)c(O)c3c(=O)c2OC)cc1 | 58%
Cc1cccc(N2C(=O)CC(N3CCN(C(=O)c4ccccc4)CC3)C2=O)c1 (configuration not stated) | -1.39%

SMILES | activation (NLG inhibition)
CC1=C(n2ccnc2)CCC1=O | 37.6%
O=C1CCCC2=C1C(c1ccc(Cl)cc1)n1c(s/c(=C\c3ccc4ccncc4c3)c1=O)=N2 (configuration not stated) | 28%
O=c1cc(N2CCN(c3ccccc3Cl)CC2)[nH]c(=O)n1Cc1ccc(F)cc1 | 25%
Nc1c(N(CCC2=CCCCC2)C(=O)COc2ccc(F)cc2)c(=O)[nH]c(=O)n1Cc1ccccc1 | 62.4%
O=C(N/N=C/c1ccc2c(c1)OCO2)c1cccc2ccccc12 | 10.1%
COc1cccc(/C=N/NC(=O)c2[nH]nc3c2CCc2ccccc2-3)c1 | 5.49%
CC(C)(C)c1ccc(C(=O)NNC(=O)c2cccc(Br)c2)cc1 | 818%
COc1ccc(NC(=O)c2cnc(SC)nc2)cc1 | 75.1%
COc1ccc(/C=C/C(=O)c2ccc3c4c(cccc24)CC3)cc1OC | -43.1%
COc1ccc(/C=C/C(=O)c2c(O)cc(OC)cc2OC)cc1 | 40.4%
CCN(CC)Cc1cc(Nc2c3ccccc3nc3c4ccccc4n(C)c23)cc(CN(CC)CC)c1O | 49.9%
CCOC(=O)c1[nH]c(C)c(C(=O)Nc2cc(Cl)ccc2C)c1C | 14.7%
CCOC(=O)c1c(C)[nH]c(-c2csc(N)n2)c1C | 20.4%
CCOC(=O)c1[nH]c(COC(=O)CCOc2ccccc2OC)c(C(=O)OCC)c1C | 12.1%
CCN(CC)c1ccc(C(=O)n2cnc3ccccc32)cc1 | 16.8%
CC(=O)N1c2ccccc2C(=O)C1N(C)c1ccc(C)cc1 (configuration not stated) | -0.122%
COCCNc1nc(-c2ccccc2CO)c2sc(-c3ccccc3)cc2n1 | 16.9%
CCOC(=O)c1ccc(-n2cccc2/C=C2\NC(=O)NC2=O)cc1 | 19.5%
O=C(N/N=C\c1cccnc1)c1cc(-c2ccccc2)nc2c(Cl)cccc12 | 33.7%
O=C(/C=C/c1ccc([N+](=O)[O-])s1)N1CCCCC1 | -28.1%
CCN(c1ccccc1)S(=O)(=O)c1ccc(C(=O)NC2CCN(Cc3ccccc3)CC2)cc1 | 16.6%
Cc1nnc2n(c1=O)N=C(c1ccc(Cl)cc1)CS2 | -6.13%

SMILES | activation (NLG inhibition)
O=C(CN1C2=NCCCN2c2ccccc21)c1ccc([N+](=O)[O-])cc1 | 36%
CC(C)(C)S(=O)N1Cc2cc(C(=O)NCC(F)(F)F)nc(-c3cccc(-c4cccc(F)c4)c3)c2[C@@H]1CCO (some centres not stated) | -12.7%
Cc1cnc(C(=O)OCC(=O)NC2CCCCCCC2)cn1 | 16.8%
Cc1ccc(-c2nn(-c3ccccc3)cc2NC(=O)CCl)cc1 | -46.9%
COc1ccccc1NC(=O)Cn1nnc(-c2ccccc2NC(=O)c2ccco2)n1 | 45.5%
CCc1cccc(NC(=O)CN2C(=O)NC3(CCCCCCC3)C2=O)c1 | 34%
O=C(CN1C(=O)NC2(CCCCC2)C1=O)Nc1ccc2c(c1)CCC2 | 44.6%
Cc1ccc(C)c(N2CCN(S(=O)(=O)c3ccc(-c4ccc(=O)[nH]n4)o3)CC2)c1 | 86.2%
Cn1cnc([N+](=O)[O-])c1Oc1ccc2ccccc2c1 | 1.95%
CCn1c(=O)cc(C(=O)OC)sc1=Nc1ccc(F)c(F)c1 | 26%
O=C1c2cccc3c([N+](=O)[O-])ccc(c23)C(=O)N1CC1CCCO1 (configuration not stated) | 16.3%
O=c1cc(-c2ccccc2)[nH]n1-c1nc2ccccc2[nH]1 | -34.9%
Nc1cc2c(cc1Br)-c1c(C(=O)O)cccc1C2O (configuration not stated) | 8.32%
CO/N=C/c1ccc(OC)c(Oc2nc(OC)cc(OC)n2)c1 | 60.6%
O=C(COc1ccc(/C=N/NC(=O)c2cc3ccccc3o2)cc1Br)Nc1ccccc1 | 103%
CCCCCC[n+]1ccccc1/C=C/c1ccc(N(C)C)cc1 | 5.17%
CCC1=Nc2cc(C(=O)NCc3ccco3)ccc2Sc2ccc(Cl)cc21 | 50.7% [at 5 µM]
Cc1nnc2ccc(-c3ccc(NC(=O)c4ccco4)cc3)nn12 | 61.9%
O=C(COc1ccc(/C=N/NC(=O)c2cc3ccccc3o2)cc1Cl)Nc1ccccc1 | -67.6%
COc1ccc(NC(=O)CSc2nc3ccsc3c(=O)n2Cc2ccccn2)c(OC)c1 | 9.56%
CC(=O)c1ccc(Nc2c3c(nc4ccccc24)CCCC3)cc1 | 52.1%
CCn1cc2nc(SCC(=O)Nc3ccc(OC)cc3OC)n(Cc3ccc(OC)cc3)c(=O)c2n1 | -4.31%

SMILES | activation (NLG inhibition)
COc1cc(Nc2c3ccccc3nc3ccccc23)cc(OC)c1OC | -81.2%
COC(=O)c1cccc(Nc2c3c(nc4ccccc24)CCC3)c1 | 39.7%
CCN(c1ccccc1)S(=O)(=O)c1ccc(N)c(OC)c1 | 27.8%
c1ccc(CCNc2nc(-c3ccccn3)nc3ccccc23)cc1 | -27%
COc1ccc(C2=NOC(C(=O)NCc3ccco3)C2)cc1OC (configuration not stated) | 10.5%
COc1cccc(C2=NOC(C(=O)NCc3ccco3)C2)c1 (configuration not stated) | -0.205% [at 5 µM]
COc1cc(CNc2ccc(O)cc2)cc(Br)c1OCc1ccccc1 | -8.22%
COc1cc(C(=O)OCC(=O)c2cc(C)n(C)c2C)cc(OC)c1OC | 20.3%
COc1cc(C(=O)OC2CCCCC2=O)cc(OC)c1C (configuration not stated) | 41.1%
CN(C)CCCN(C(=O)c1ccc(S(=O)(=O)N2CCc3ccccc3C2)cc1)c1nc2ccc(F)cc2s1 | -14.2% [at 5 µM]
Cc1ccc(S(=O)(=O)N2CCCCC2CCNC(=O)C(=O)NCc2ccco2)cc1 (configuration not stated) | 23.6%
O=C(CSc1ncnc2nc[nH]c12)c1ccc([N+](=O)[O-])cc1 | 11.9%
CCOC(=O)/C=c1/s/c(=C\c2c(OC)ccc3ccccc23)c(=O)n1CC(=O)NCC1CCCO1 (configuration not stated) | 23.7%
CCOC(=O)c1[nH]c(C)c(C(=O)Nc2cccc(Cl)c2C)c1C | 20.9%
Cc1ccc2c(CNCc3ccccc3)cc(=O)oc2c1 | 39.2%
CCOC(=O)n1c(=O)n(Cc2ccc(OC)cc2)c2ccccc21 | 8.03% [at 5 µM]
FC(F)(F)c1nnc2c(Sc3ccc(Cl)cc3)nc3ccccc3n12 | 30.9%
CC(=O)c1cccc(-c2ccnc3c2CC(C(=O)NCCc2ccccc2)O3)c1 (configuration not stated) | 12.8%
Cc1[nH]c2ccc(C(=O)OC(C)C(=O)NCc3ccccc3)cc2c1C (configuration not stated) | 7.75%
COc1ccc(-c2cc(-c3ccccc3)c(C#N)c(S(C)=O)n2)cc1 (configuration not stated) | 1.33%
C/C(CC(=O)NCc1ccc(Cl)cc1)=N\NC(=O)COc1ccc(C)cc1Br | 37.5%
CC(=O)N1N=C(c2ccccc2)OC1c1ccc([N+](=O)[O-])s1 (configuration not stated) | 49.5%

SMILES | activation (NLG inhibition)
CC1CN(C(=O)/C=C/c2ccc([N+](=O)[O-])s2)CC(C)O1 (configuration not stated) | -5.48%
CCOC(=O)c1c(C)c(C(=O)Nc2ccc(N(C)C)cc2)c(C)n1CC | 44.7%
CC(Nc1nc(-c2cccnc2)nc2ccccc12)c1ccc(F)cc1 (configuration not stated) | 48.9%
Cc1ccc(Nc2nc(-c3cccnc3)nc3ccccc23)cc1 | 8.8%
O=C1c2ccccc2C(=O)C12OC2c1ccc(Cl)cc1Cl (configuration not stated) | 68.1%
Cc1ccc2nc(SCC(=O)Nc3ccc4sc(C)nc4c3)c(C#N)cc2c1 | -4.3% [at 5 µM]
CCCCCCCCCCn1c2c(c(=N)c3c1CCC3)CCC2 | 86.7%
CCCn1c(=N)n(CC(=O)c2ccc([N+](=O)[O-])cc2)c2ccccc21 | 6.58%
Cn1c(Cl)cnc1C1CC(=O)c2cc(Cl)ccc2O1 (configuration not stated) | -17.9%
COc1ccc(OC)c(/C=C/c2ccc3cccc(O)c3n2)c1 | -43%
COc1ccc(NC(=O)c2cccc(Oc3ccccc3)c2)cn1 | 34.3%
Cn1c(SCC(=O)c2ccccc2)ncc(C(=O)Nc2ccccc2)c1=O | 80.2%
Cn1c(SCC(=O)c2ccccc2)ncc(C(=O)Nc2ccc(F)cc2)c1=O | 63.3%
CCOc1ccc(Nc2nnc(SCc3nc4ccccc4c(=O)[nH]3)s2)cc1 | 117%
CC1=Nc2cc(C(=O)NCC3CCCO3)ccc2Sc2ccc(Br)cc21 (configuration not stated) | -2.76%
CC1(C(=O)NCc2cccs2)Cc2c(-c3ccc(C(N)=O)cc3)ccnc2O1 (configuration not stated) | 39.6%
CC(=O)Nc1ccc(-c2ccnc3c2CC(C)(C(=O)NCc2ccco2)O3)cc1 (configuration not stated) | 38.4%
CC1(C(=O)NCc2ccccc2)Cc2c(-c3ccc(C(N)=O)cc3)ccnc2O1 (configuration not stated) | 36.3%
O=C(NCCN1C(=O)S/C(=C\c2cccc(Cl)c2Cl)C1=O)C1=COCCO1 | 44.8%
